Compound activity as filed in PubChem.
Hits are enriched below; roughly 0.86% of the tested compounds scored in any of these assays.
FEN1 inhibitor: blocks human flap endonuclease 1 | Potency, µM (highest dose often 114 µM), inactives show top-dose activity change, negative = inhibition, actives largely listed as inhibitors | hit rate 0.35% among 390,000 | Recombinant FEN1 flap cleavage, fluorescence, 15 min; further: nearly all actives have a fitted effect of over 65% in size
Target sequence (P39748 whole entry, looked up): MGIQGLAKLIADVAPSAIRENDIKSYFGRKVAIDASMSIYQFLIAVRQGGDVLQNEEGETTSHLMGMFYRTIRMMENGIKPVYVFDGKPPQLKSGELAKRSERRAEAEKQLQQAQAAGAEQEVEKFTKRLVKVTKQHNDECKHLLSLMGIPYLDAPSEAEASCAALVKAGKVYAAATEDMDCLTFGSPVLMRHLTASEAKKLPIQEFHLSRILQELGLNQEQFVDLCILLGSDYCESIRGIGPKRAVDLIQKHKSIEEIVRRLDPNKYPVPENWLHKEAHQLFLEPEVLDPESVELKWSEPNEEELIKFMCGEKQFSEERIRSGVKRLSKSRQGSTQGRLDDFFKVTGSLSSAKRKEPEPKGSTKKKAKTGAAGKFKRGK
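FEN1 at 10 nM, compound pretreatment for 15 min (room temperature), 50 nM final substrate to initiate; endpoint reads at 0 and 15 min; DMSO-only plates used as vehicle background.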
APEX1 inh: inhibitors of human APE1 endonuclease; P27695; recombinant APE1, TAMRA/BHQ-2 abasic DNA cleavage fluorescence; Potency, µM (series often up to 65.8 µM), for the others: top-dose activity change, negative = inhibition, actives largely listed as inhibitors; hit rate 0.35% among 350,000; AID 2517;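 further: plate controls were vehicle for no effect and reference inhibitor for full effect; nearly all actives have a fitted effect of over 55% in size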
Target sequence (P27695 whole entry, looked up): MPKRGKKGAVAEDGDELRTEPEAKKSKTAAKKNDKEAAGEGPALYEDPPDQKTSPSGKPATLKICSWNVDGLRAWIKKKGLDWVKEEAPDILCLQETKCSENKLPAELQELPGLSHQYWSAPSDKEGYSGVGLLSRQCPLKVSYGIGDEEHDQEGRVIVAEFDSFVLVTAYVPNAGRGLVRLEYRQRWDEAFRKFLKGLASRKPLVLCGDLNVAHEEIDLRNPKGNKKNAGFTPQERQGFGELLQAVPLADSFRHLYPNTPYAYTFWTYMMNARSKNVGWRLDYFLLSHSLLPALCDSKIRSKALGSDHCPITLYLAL
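Incision of a quenched TAMRA/BHQ-2 THF abasic-site duplex (50 nM) by 0.75 nM APE1, after 15 min compound preincubation, measured as fluorescence increase over three 60 s reads. Values normalized to buffer, DMSO and NSC13755 control wells.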
GLS inh: glutaminase GLS (human) inhibition; GLS enzymatic activity, qHTS titration; Potency, µM (highest dose often 45.5 µM), for inactives: top-dose activity change, negative = inhibition, actives largely listed as inhibitors; hit rate 0.21% among 410,000; O94925; AID 624170
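hKGA in 45 mM KH2PO4 pH 8.2, 0.02% Tween-20 with pin-transferred compounds; 1 mM L-glutamine (stock) plus glutamate oxidase/HRP/Amplex Red coupling added. Fluorescence read initially and after 30 min at RT.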
RECQ1 inh-1: RECQ1 (human) helicase inhibition. hit rate 0.54% among 240,000. Potency, µM (titrated, usually from 57.3 µM), without a hit: at the top dose activity, negative = inhibition, usual class: inhibitors. RECQ1 DNA unwinding, red fluorescence kinetic read;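 further: plate controls were vehicle for no effect and no enzyme for full effect; nearly all actives have a fitted effect of over 30% in size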
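RECQ1T1 50 nM; forked duplex (20 bp + 30-nt ss tails) 200 nM, ATP 2 mM final; pH 8.0, 2 mM MgCl2, 2.5 ug/ml poly(dI-dC); 15 min compound preincubation; discontinuous kinetic read over 2 h at RT.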
BLM helicase inh: Bloom syndrome helicase (human) inhibition | P54132 | recombinant BLM DNA unwinding, fluorescence dequenching | Potency, µM (highest dose often 56.1 µM), for inactives: at the highest dose activity change, negative = inhibition, usual class: inhibitors | hit rate 0.2% among 350,000 | AID 2528;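 further: plate controls were vehicle for no effect and no enzyme for full effect; nearly all actives have a fitted effect of over 35% in size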
Tb PGK inh: inhibitors of T. brucei phosphoglycerate kinase; hit rate 0.043% among 380,000; Potency, µM (highest dose often 57.5 µM), inactives show at the highest dose activity change, negative = inhibition, usual class: inhibitors; AID 602233; PGK/GAPDH coupled, Kinase-Glo luminescence, 60 min; further: nearly all actives have a fitted effect of over 60% in size
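Luminescent ATP detection (Kinase-Glo Plus) follows a 60-minute room-temperature incubation, with wells lacking PGK as controls. Buffer: 100 mM TEA (pH 7.6), 5 mM MgCl2, 0.01% Tween-20. Coupling enzyme GAPDH (100 nM final) supplies unstable 1,3-BPG in-well.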
RECQ1 inh conf: confirmation of human RECQ1 helicase inhibitors; RECQ1 helicase DNA unwinding, fluorescence; hit rate 28% among 610; Potency, µM (series often up to 229 µM), for the others: at the top dose activity change, negative = inhibition, hits mostly inhibitors; shares compounds with RECQ1 inh-1; further: nearly all actives have a fitted effect of over 45% in size
RECQ1 ADP FP: ADP displacement flagged in RECQ1 inhibitor counter-screen; ADP fluorescence polarization displacement counterscreen; Potency, µM (top dose mostly 228 µM), for the others: top-dose activity change, negative = inhibition, usual class: inhibitors; shares compounds with RECQ1 inh-1; hit rate 27% among 530; further: nearly all actives have a fitted effect of over 45% in size
RECQ1 inh-2: confirmation of human RECQ1 helicase inhibitors | shares compounds with RECQ1 inh-1 | recombinant RECQ1 DNA unwinding, red fluorescence | Potency, µM (titrated, usually from 119 µM), for inactives: at the top dose activity, negative = inhibition, most hits filed as inhibitors | hit rate 15% among 1,100 | AID 504841; further: nearly all actives have a fitted effect of over 50% in size
* = called active by the depositor; i = inactive; ? = inconclusive; . = no result given; + = active, no number; ! = not active in a repeat; [ ] = dose if it differs, or a comment. The call rests on the fitted dose curve; in most records, active means well fitted curve in the direction sought with a large enough effect; inconclusive means small, poorly fitted or top-dose-only effect, or another doubt; inactive means no such curve, though single readings can be large; an effect the other way counts as inactive or inconclusive. Unless noted, on the % scale 0 is the no-effect control and ±100 the full control effect; potency means the concentration at half of the fitted maximal effect.

SMILES | FEN1 inhibitor | APEX1 inh | GLS inh | RECQ1 inh-1 | BLM helicase inh | Tb PGK inh | RECQ1 inh-2 | others
CC1=C(C(=O)Nc2ccccc2)C(c2ccc(Cl)cc2)n2c(s/c(=C/c3cccc(OCC(=O)O)c3)c2=O)=N1 (stereo unspecified) | ? | 8% | -3% | 4% | -23% | ? | .
Cc1cccc(SCc2noc(C(=O)NCC3CCCO3)c2C(=O)O)c1 (stereo unspecified) | -1% | -1% | 3% | -10% | 0% | 1% | .
CC1=CC(C)(C)NC(=S)N1c1ccccc1C | -5% | 3% | -18% | -11% | -5% | 0% | .
COc1ccc(Cl)cc1C(=O)Nc1cccc(-c2ccc3nncn3n2)c1 | -33% | ? | -29% | ? | -12% | -6% | ?
CN(C)c1ccc(C(=C2C=CC(=[N+](C)C)C=C2)c2ccccc2)cc1 | . | -4% | 26% | ? | -3% | . | .
CCCn1c(CCC(=O)O)nc2cc(S(=O)(=O)N3CCCC3)ccc21 | 1% | -3% | 4% | -5% | -6% | -4% | . | RECQ1 inh conf=112µM*;RECQ1 ADP FP=?
CCC1=C[C@@H]2CN(C1)Cc1c([nH]c3ccccc13)[C@@](C(=O)OC)(c1cc3c(cc1OC)N(C)[C@@H]1[C@@](O)(C(=O)OC)[C@H](OC(C)=O)[C@]4(CC)C=CCN5CC[C@]31[C@@H]54)C2 | . | . | 22% | . | -5% | . | .
COc1cc2c(cc1OC)C(c1cc(-c3cc(Cl)ccc3Cl)oc1C)=NCC2 | 1% | . | . | . | . | . | .
COc1c(O)cc2c(c1O)C1OC(CO)C(O)[C@H](O)[C@H]1OC2=O (stereo partly specified) | . | 16% | . | -11% | 4% | . | .
Cc1ccc(S(=O)(=O)N2CCc3ccccc3C2CN2C(=O)c3ccccc3C2=O)cc1 (stereo unspecified) | -16% | 10% | 2% | 32µM* | -9% | 14% | -13%
CCCn1c2ccccc2c2nnc(SCCN3CCOCC3)nc21 | -8% | 9% | 3% | . | 0% | -1% | .
Cc1cc(C2C(=O)CC(=O)CC2c2ccccc2)on1 (stereo unspecified) | 5% | -4% | -4% | 25µM* | -14% | -5% | ?
C[C@H]1c2cccc(O)c2C(O)=C2C(=O)[C@]3(O)C(O)=C(C(N)=O)C(=O)[C@@H](N(C)C)C3[C@@H](O)C21 (stereo partly specified) | -21% | -3% | 42% | . | . | i | .
CCOC(=O)c1cc2c(ccn2C)n1Cc1ccccc1C | -17% | -7% | 13% | 28µM* | -9% | -3%[11.5 µM] | ?
COn1c(SCc2cccc(Cl)c2)nc2ccccc2c1=O | ? | 11% | 3% | 7.1µM* | -8% | i | -13% | RECQ1 inh conf=2%[114 µM];RECQ1 ADP FP=?
Cc1ccc(N2C(=O)C3C(C2=O)C(C(=O)c2ccc(Cl)cc2)N2CCCC32)cc1 (stereo unspecified) | 3% | 10% | -5% | 25µM* | -3% | -7% | -28%
COc1ccc(NC(=O)CSc2nc(O)cc(=O)n2-c2ccccc2OC)cc1 | -18% | -7% | 1% | ? | -25% | -5% | -18%
O=C(NC1C(=O)NNC1c1ccccc1)c1ccccc1 (stereo unspecified) | 16% | -4% | 2% | -11% | -1% | i | .
O=C1c2ccccc2C(=O)N1CC1c2ccccc2CCN1S(=O)(=O)c1cnc[nH]1 (stereo unspecified) | -2% | 2% | 7% | -3% | 3% | -2% | .
CCc1oc(C(=O)O)cc1COC | 1% | ? | ? | -13% | 3% | -20% | .
O=C1CSC(=S)N1/N=C/c1ccc(O)c(O)c1O | 2.8µM* | 0.35µM* | ? | 2.2µM* | ? | ? | . | RECQ1 inh conf=?
COC(=O)CSc1cc(C)nc2ccc(OC)cc12 | -6% | -2% | -12% | -1% | -7% | -7% | .
O=C1CC(Nc2ccc(N3CCOCC3)cc2)C(=O)N1c1cccc(C(F)(F)F)c1 (stereo unspecified) | -20% | -4% | 9% | ? | 2% | -2% | -8%
O=C1/C(=C/c2ccncc2)SC(=S)N1Cc1ccccc1 | -7% | -4% | 4% | i | 3% | 2% | .
Cc1cc2nc3c(=O)[nH]c(=O)nc-3n(C)c2cc1C=O | . | -6% | . | 3.2µM* | 16µM* | . | . | RECQ1 inh conf=+;RECQ1 ADP FP=6.3µM*
SMILES | FEN1 inhibitor | APEX1 inh | GLS inh | RECQ1 inh-1 | BLM helicase inh | Tb PGK inh | RECQ1 inh-2 | others
CCN(c1ccc(OC)cc1)S(=O)(=O)c1ccc2c(c1)CCN2C(=O)CCC(=O)O | -3% | -1% | 6% | -10% | 0% | -3% | . | RECQ1 inh conf=9%;RECQ1 ADP FP=-12%
COc1cc2cc3c(N)c(C(=O)NCc4ccco4)sc3nc2cc1OC | ? | ? | -13% | ? | -24% | -9% | ?
C(=C1C=c2ccccc2=C1)c1ccc(N=Nc2ccc(C=C3C=c4ccccc4=C3)cc2)cc1 | 2% | . | . | . | . | . | .
O=C(Cc1ccc(OCCc2ccccc2)cc1)NO | 4% | . | . | . | . | . | .
CCCCN(CCCC)c1ccc(/C=C/c2ccnc3ccccc23)cc1 | 0% | . | . | . | . | . | .
CN(C)CCNc1ncnc2oc(-c3ccccc3)c(-c3ccccc3)c12 | ? | 10% | 3% | . | 26% | -19% | .
CN(C)S(=O)(=O)c1ccc2c(c1)nc(CCC(=O)O)n2C | 14% | 15% | 2% | -9% | -5% | 0% | . | RECQ1 inh conf=20%;RECQ1 ADP FP=100µM*
CC1=Nc2cc(C(=O)NC3CCCC3)ccc2Sc2ccc(Br)cc21 | -19% | . | 0% | . | -13% | 3% | .
CCc1ccc2nc(N=C(N)N)nc(C)c2c1 | ? | 7% | -6% | 5% | 66% | -4% | .
Fc1ccc(/C=C/c2ccc3ccccc3n2)cc1 | -7% | . | . | . | . | . | .
CCCCCOc1ccc(/C=c2\sc3nc(=O)c(-c4ccccc4)nn3c2=O)cc1OC | -1% | ? | 6% | -16% | 0% | -5% | .
CCCCC/C=C/C=C1/C(=O)C=C[C@@H]1C/C=C\CCCC(=O)O | . | ? | . | 35µM*! | 70% | . | ?
CCOc1cc(/C=N/Nc2ccc(S(=O)(=O)Nc3ccccc3C(=O)O)cc2[N+](=O)[O-])cc(Cl)c1O | . | . | 2% | . | . | -21% | .
CCOC(=O)NC1(NCC(C)C)Oc2ccccc2O1 | -11% | ? | 51% | ? | 0% | 2% | .
